{"source": "PubChem BioAssay (NCATS)", "note": "Inconclusive results are not listed. Values without a mark were called inactive. Active and inactive are the calls of the source. The call rests on the fitted dose curve; in most records, active means well fitted cell-killing curve with a large enough effect; inconclusive means small, poorly fitted or top-dose-only effect, or effect the other way; inactive means no such curve, though single readings can be large or run the other way. Potency means the concentration at half of the fitted maximal effect.", "data": [{"experiment": "Quantitative High-Throughput drug screen in 47 multiple myeloma cell lines against the NCATS MIPE library collection: Karpas620_DSMZ cell viability assay (AID 1918959); further: nearly all actives have a fitted effect of over 30% in size", "conditions": "Karpas620 myeloma viability, CellTiter-Glo ATP luminescence, 48 h; series mostly up to 45.8 µM; viability (% of DMSO): at the top concentration", "text": "PI: Beverly A. Mock Ph.D.\nLaboratory of Cancer Biology and Genetics,\nCenter for Cancer Research, National Cancer Institute,\nNational Institute of Health, Bethesda, Maryland\nDrug resistance and disease progression are common in multiple myeloma (MM) patients, underscoring the need for new therapeutic combinations. […] We hypothesized that effective combinations would reduce MYC expression and enhance p16 activity. […] These preclinical data identify potentially useful drug combinations for evaluation in drug-resistant MM and reveal potential mechanisms of combined drug sensitivity.\nDescribed herein is the primary MIPE qHTS used to cherrypick compounds. Validated compounds were then further tested for potential synergistic activiy.\n[1] Peat TJ, Gaikwad SM, Dubois W, Gyabaah-Kessie N, Zhang S, Gorjifard S, Phyo Z, Andres M, Hughitt VK, Simpson RM, Miller MA, Girvin AT, Taylor A, Williams D, D'Antonio N, Zhang Y, Rajagopalan A, Flietner E, Wilson K, Zhang X, Shinn P, Klumpp-Thomas C, McKnight C, Itkin Z, Chen L, Kazandijian D, Zhang J, Michalowski AM, Simmons JK, Keats J, Thomas CJ, Mock BA. Drug combinations identified by high-throughput screening promote cell cycle transition and upregulate Smad pathways in myeloma. Cancer Lett. 2023 Aug 1;568:216284. doi: 10.1016/j.canlet.2023.216284. Epub 2023 Jun 24. PMID: 37356470; PMCID: PMC10408729.\nSEQUENCE No. (e.g., 1, 2, 3, etc.); […] (e.g., Cells, Incubation, Reagent, etc.); VALUE and DESCRIPTION.\n1; Cells; 5 uL; white, solid bottom 1536-well Greiner assay plate.\n2; Compounds; 23 nL; Kalypsis pin tool (Wako USA) equipped with a 1536-well pin head to transfer to the assay plates.\n3; Incubation; 48 hours; 37C incubation.\n4; Reagent;5uL; CellTiter Glo (Promega).\n5; Detector; 425V; Luminescence; Viewlux PerkinElmer.\nNOTES (numbers refer to Sequence numbers above)\n1. The cell-based screening methods employed in this study were like those previously published. Briefly, the corresponding myeloma cell lines were screened in 1,536-well plates with 500 cells, 5-uL per well for inhibition of cell viability (assessed by measuring ATP levels with CellTiterGlo).\n2. NCATS MIPE 4.0 library of approved and investigational drugs were added using the Kalypsis pin tool. Wells treated with DMSO only for 100% viability and media only wells for 0% viability were used as controls.\n3. The assay plates were covered and incubated for 48 hours in a 37C, 5% CO2 incubator with controlled humidity.\n4. After 48 hours, CellTilter-GloTM luminescent substrate mix (Promega) reagent was added to the assay plate and plates we incubated for 5 min at room temperature.\n5. Signal was measured as median relative luminescence units on a ViewLux (PerkinElmer) multiplate reader.\n[1] Heske CM, Davis MI, Baumgart JT, Wilson K, Gormally MV, Chen L, Zhang X, Ceribelli M, Duveau DY, Guha R, Ferrer M, Arnaldez FI, Ji J, Tran HL, Zhang Y, Mendoza A, Helman LJ, Thomas CJ. Matrix Screen Identifies Synergistic Combination of PARP Inhibitors and Nicotinamide Phosphoribosyltransferase (NAMPT) Inhibitors in Ewing Sarcoma. Clin Cancer Res. 2017 Dec 1;23(23):7301-7311. doi: 10.1158/1078-0432.CCR-17-1121. Epub 2017 Sep 12. PMID: 28899971; PMCID: PMC6636827.", "values": [{"smiles": "CC1COc2c(N3CCN(C)CC3)c(F)cc3c(=O)c(C(=O)O)cn1c23", "note": "(stereo not given)", "viability (% of DMSO)": "102%"}, {"smiles": "CC(=O)OCC(CCn1cnc2cnc(N)nc21)COC(C)=O", "viability (% of DMSO)": "117%"}, {"smiles": "CC1(C)O[C@H]2CC(=O)OC[C@]23[C@H]2CC[C@@]4(C)[C@H](c5ccoc5)OC(=O)[C@H]5O[C@]54[C@]2(C)C(=O)C[C@@H]13", "viability (% of DMSO)": "112%"}, {"smiles": "Cc1ccccc1N1C(=O)c2cc(S(N)(=O)=O)c(Cl)cc2NC1C", "note": "(stereo not given)", "viability (% of DMSO)": "87.8%"}, {"smiles": "O=c1[nH]cc(F)c(=O)[nH]1", "viability (% of DMSO)": "95.7%"}, {"smiles": "CN(Cc1cnc2nc(N)nc(N)c2n1)c1ccc(C(=O)N[C@@H](CCC(=O)O)C(=O)O)cc1", "viability (% of DMSO)": "107%"}, {"smiles": "CCOC(=O)Nc1ccc(NCc2ccc(F)cc2)nc1N", "Potency": "20.9 µM (active)"}, {"smiles": "CCOC(=O)c1ncn2c1CN(C)C(=O)c1cc(F)ccc1-2", "viability (% of DMSO)": "97%"}, {"smiles": "O=C1N(c2ccccc2)c2ccccc2C1(Cc1ccncc1)Cc1ccncc1", "viability (% of DMSO)": "143%"}, {"smiles": "CCC1(c2ccccc2)C(=O)NCNC1=O", "viability (% of DMSO)": "94%"}, {"smiles": "Cc1cn([C@H]2C[C@H](N=[N+]=[N-])[C@@H](CO)O2)c(=O)[nH]c1=O", "viability (% of DMSO)": "103%"}, {"smiles": "Cc1ccc(C(=O)Nc2ccc(S(=O)(=O)O)c3cc(S(=O)(=O)O)cc(S(=O)(=O)O)c23)cc1NC(=O)c1cccc(NC(=O)Nc2cccc(C(=O)Nc3cc(C(=O)Nc4ccc(S(=O)(=O)O)c5cc(S(=O)(=O)O)cc(S(=O)(=O)O)c45)ccc3C)c2)c1", "viability (% of DMSO)": "106%"}, {"smiles": "Clc1ccc2c(c1)C(N1CCNCC1)=Nc1ccccc1O2", "viability (% of DMSO)": "123%"}, {"smiles": "Clc1ccc(C(c2ccccc2Cl)C(Cl)Cl)cc1", "note": "(stereo not given)", "viability (% of DMSO)": "98.1%"}, {"smiles": "O=C(c1ccc(F)cc1)C1CCN(CCn2c(=O)[nH]c3ccccc3c2=O)CC1", "viability (% of DMSO)": "121%"}, {"smiles": "COc1ccc2[nH]cc(CCNC(C)=O)c2c1", "viability (% of DMSO)": "109%"}, {"smiles": "Cn1c(=O)c2[nH]cnc2n(C)c1=O", "viability (% of DMSO)": "105%"}, {"smiles": "CC[C@@]1(O)C(=O)OCc2c1cc1n(c2=O)Cc2cc3c(CN(C)C)c(O)ccc3nc2-1", "Potency": "3.72 µM (active)"}, {"smiles": "O=C1c2c(O)ccc(O)c2C(=O)c2c(NCCNCCO)ccc(NCCNCCO)c21", "Potency": "5.26 µM (active)"}, {"smiles": "CC[N+](CC)(CC)CCOc1cccc(OCC[N+](CC)(CC)CC)c1OCC[N+](CC)(CC)CC", "viability (% of DMSO)": "111%"}, {"smiles": "Nc1c2c(nc3ccccc13)CCCC2", "viability (% of DMSO)": "111%"}, {"smiles": "CCN1CCCC1CNC(=O)c1cc(S(=O)(=O)CC)c(N)cc1OC", "note": "(stereo not given)", "viability (% of DMSO)": "117%"}, {"smiles": "CN(C)CCOC(c1ccccc1)c1ccccc1", "viability (% of DMSO)": "96.3%"}, {"smiles": "CN1C2CCC1CC(OC(=O)C(CO)c1ccccc1)C2", "note": "(stereo not given)", "viability (% of DMSO)": "94.7%"}, {"smiles": "CC(C)(Oc1ccc(C2CC2(Cl)Cl)cc1)C(=O)O", "note": "(stereo not given)", "viability (% of DMSO)": "121% [at 92.2 µM]"}, {"smiles": "Cn1c(=O)c2c(ncn2C)n(C)c1=O", "viability (% of DMSO)": "119%"}, {"smiles": "Cn1ccc2cc3c(cc21)CCN3C(=O)Nc1cccnc1", "viability (% of DMSO)": "102%"}, {"smiles": "Cn1cnc2c1c(=O)[nH]c(=O)n2C", "Potency": "7.43 µM (active)"}, {"smiles": "CS(=O)(=O)Nc1ccc([N+](=O)[O-])cc1Oc1ccccc1", "viability (% of DMSO)": "121%"}, {"smiles": "NCCCCCC(=O)O", "viability (% of DMSO)": "113%"}, {"smiles": "CN1CCN2c3ccccc3Cc3ccccc3C2C1", "note": "(stereo not given)", "viability (% of DMSO)": "117%"}, {"smiles": "CN(CCOc1ccc(NS(C)(=O)=O)cc1)CCc1ccc(NS(C)(=O)=O)cc1", "viability (% of DMSO)": "101%"}, {"smiles": "O=C(C1CCCCC1)N1CC(=O)N2CCc3ccccc3C2C1", "note": "(stereo not given)", "viability (% of DMSO)": "118%"}, {"smiles": "CN(C)CCC=C1c2ccccc2C=Cc2ccccc21", "viability (% of DMSO)": "132%"}, {"smiles": "CCc1cccc2c3c([nH]c12)C(CC)(CC(=O)O)OCC3", "note": "(stereo not given)", "viability (% of DMSO)": "104%"}, {"smiles": "NC(CO)C(=O)NNCc1ccc(O)c(O)c1O", "note": "(stereo not given)", "viability (% of DMSO)": "99.8%"}, {"smiles": "Fc1ccc([C@@H]2CCNC[C@H]2COc2ccc3c(c2)OCO3)cc1", "viability (% of DMSO)": "123%"}, {"smiles": "CC(C)Cc1ccc(C(C)C(=O)O)cc1", "note": "(stereo not given)", "viability (% of DMSO)": "105% [at 23.2 µM]"}, {"smiles": "OCCN1CCN(CCCN2c3ccccc3Sc3ccc(C(F)(F)F)cc32)CC1", "Potency": "18.7 µM (active)"}, {"smiles": "COc1cc2nc(N(C)CCCNC(=O)C3CCCO3)nc(N)c2cc1OC", "note": "(stereo not given)", "viability (% of DMSO)": "112%"}]}]}
